Experimental findings from PubChem BioAssay (Tox21) are described below.

Active and inactive are the calls of the source. The call rests on the fitted dose curve; in most records, active means well fitted curve in the direction sought with a large enough effect in the repeat runs; inconclusive means weak or mixed curves; inactive means flat fitted curve, though single readings scatter.
On the % scale 0 is the no-effect control and ±100 the full control effect.

The nature of the test: qHTS assay to test for compound auto fluorescence at 535 nm (green) in HEK293 cells (AID 720680). The conditions noted are these: green autofluorescence 485/535 nm; series mostly up to 91.3 µM; fluorescence, % of fluorescein: at the top concentration. From the text:
U.S. Tox21 Program National Center for Advancing Translational Sciences [NCATS] NIH Chemical Genomics Center [NCGC] U.S. Environmental Protection Agency [EPA] National Institutes of Environmental Health Sciences [NIEHS] National Toxicology Program [NTP] U.S. Food and Drug Administration [FDA] Tox21 Assay Overview: Compound auto fluorescence often interferes with screening of the compound library against various biological targets and signaling pathways. Some of these compounds may have fluorophoric properties. Such properties may interfere with the assay outputs resulting in false positives and/or negatives. To decrease such complications and ensure the compound activities are relevant in terms of biological response, the Tox21 10K compound library was screened for auto fluorescence. From the fluorophores used as reporter signals in our screening assays, the auto fluorescence equivalencies of compounds against three fluorophores have been evaluated: Triamterene, Fluorescein and Rose Bengal sodium for blue, green and red fluorescence, respectively. The fluorescence intensities were measured using Excitation/Emission wavelengths at 405/460nm, 485/535nm and 540/590nm for blue, green and red labels, respectively. This assay includes the green fluorescence data.
Tox21 Assay Protocol Summary: 2,000 HEK293 cells in 5 uL of culture medium containing 10% dialyzed FBS per well were dispensed into black wall/clear bottom 1536-well plates using a Multidrop Combi Dispenser (Thermo Scientific). The assay plates were incubated for 4-5 hr at 37C to allow cell attachment to the well bottom, followed by the transfer of 23 nL compound or DMSO vehicle by a pintool work station (Kalypsys, San Diego, CA). After the assay plates were incubated overnight at 37C and 5% CO2, fluorescence intensities in the assay plates were measured by an Envision (PerkinElmer, Shelton, CT) plate reader using three labels for measuring blue, green and red fluorescence at […] 460, 535 and 590nm respectively.
With `COC(=O)CCCCCCCC(=O)OC`, the “fluorescence, % of fluorescein” value was -0.137% (inactive).

Consider `Nc1nnc(-c2cccc(Cl)c2Cl)c(N)n1`, for which the “fluorescence, % of fluorescein” value was -0.0248% [at 46 µM] (inactive).

With `CCCCCCCCOS(=O)(=O)O`, the “fluorescence, % of fluorescein” value was -0.1% (inactive).

`CCCCCCCCCCCCCC`: the “fluorescence, % of fluorescein” value was -0.0365% (inactive).

Take `CC1COc2ccccc2N1` (stereo not given): the “fluorescence, % of fluorescein” value was -0.0433% (inactive).

As for `CC(C)(C)c1cc(CCC(=O)NN)cc(C(C)(C)C)c1O`, the “fluorescence, % of fluorescein” value is 0.0008% (inactive).

In the case of `Nc1ccc([N+](=O)[O-])c(N)c1`, the “fluorescence, % of fluorescein” value was 0.0504% (inactive).

As to `CC(=O)Nc1cccc(C)c1`, the “fluorescence, % of fluorescein” value was 0.0182% (inactive).

In the case of `CCNC(=O)C1CC(C)CCC1C(C)C` (stereo not given), the “fluorescence, % of fluorescein” value is 0.0308% (inactive).

Turning to `NC(CO)C(=O)NNCc1ccc(O)c(O)c1O` (stereo not given), the “fluorescence, % of fluorescein” value is 0.0071% [at 46 µM] (inactive).

Turning to `C[C@@H](Oc1ccc(CNC(=O)c2cccnc2Oc2ccc3c(c2)OCO3)c(F)c1)C(=O)O`, the “fluorescence, % of fluorescein” value was -0.0003% (inactive).

In the case of `CCN(C)C(=O)Oc1cccc([C@H](C)N(C)C)c1`, the “fluorescence, % of fluorescein” value is 0.0141% [at 46 µM] (inactive).

For `CN1CCN(CC(=O)N2c3ccccc3C(=O)Nc3cccnc32)CC1`, the “fluorescence, % of fluorescein” value is -0.0153% [at 46 µM] (inactive).

Turning to `O=C(CS(=O)Cc1ccco1)NC/C=C\COc1cc(CN2CCCCC2)ccn1` (stereo not given), the “fluorescence, % of fluorescein” value is 0.266% [at 46 µM] (inactive).

As for `CCCCOCCOC(=O)COc1nc(Cl)c(Cl)cc1Cl`, the “fluorescence, % of fluorescein” value is 0.0415% (inactive).

As to `CC(COC(C)(C)C)OCCCO` (stereo not given), the “fluorescence, % of fluorescein” value is -0.0894% (inactive).

Turning to `CC(=O)Nc1ccc(S(=O)(=O)Nc2ccc([N+](=O)[O-])cc2)cc1`, the “fluorescence, % of fluorescein” value was -0.0076% [at 46 µM] (inactive).

With `Cc1ccccc1N=O`, the “fluorescence, % of fluorescein” value is 0.0134% [at 95.7 µM] (inactive).

Take `Cc1ccc(S(=O)(=O)O)c(C)c1`: the “fluorescence, % of fluorescein” value is -0.0959% (inactive).

In the case of `CC1=CCC(C(C)C)=CC1`, the “fluorescence, % of fluorescein” value was -0.0568% (inactive).

`O=C(O)CCSSCCC(=O)O`: the “fluorescence, % of fluorescein” value is -0.0596% [at 95.7 µM] (inactive).

With `O=C(NCCc1c[nH]c2ccccc12)c1cccnc1`, the “fluorescence, % of fluorescein” value was -0.0825% [at 46 µM] (inactive).

As to `Nc1ccc2cc(S(=O)(=O)O)cc(O)c2c1`, the “fluorescence, % of fluorescein” value was 0.483% (inactive).

For `CCCCCOC(=O)CCC`, the “fluorescence, % of fluorescein” value was -0.0328% (inactive).

As to `CCCC/C=C/C=C\C=O`, the “fluorescence, % of fluorescein” value was -0.0373% (inactive).

Turning to `COc1ccc(-c2cc(=O)c3c(O)cc(O[C@@H]4O[C@H](CO[C@@H]5O[C@@H](C)[C@H](O)[C@@H](O)[C@H]5O)[C@@H](O)[C@H](O)[C@H]4O)cc3o2)cc1O`, the “fluorescence, % of fluorescein” value was -0.0351% [at 46 µM] (inactive).

For the molecule `FC(F)(F)c1ccccc1-n1ccnc1`, the “fluorescence, % of fluorescein” value is -0.0001% [at 46 µM] (inactive).

For `C=C1CC/C=C(\C)CC[C@@H]2[C@@H]1CC2(C)C`, the “fluorescence, % of fluorescein” value is -0.002% (inactive).

Consider `CCN1CCc2nc(N)oc2CC1`, for which the “fluorescence, % of fluorescein” value is -0.0203% [at 46 µM] (inactive).

With `C=C(C)C(=O)OCc1ccccc1`, the “fluorescence, % of fluorescein” value was 0.0056% (inactive).

Regarding `CC(=O)NCc1c(I)c(NC(C)=O)c(I)c(C(=O)O)c1I`, the “fluorescence, % of fluorescein” value was -0.0921% [at 46 µM] (inactive).

For `C=C(C)C(=O)OCC(C)(C)COC(=O)C(=C)C`, the “fluorescence, % of fluorescein” value is 0.0226% (inactive).

For the molecule `Nc1ccc(S(=O)(=O)Nc2ccc(Cl)nn2)cc1`, the outcome was inactive.

For the molecule `O=C(NCC(O)CO)c1c(I)c(C(=O)NCC(O)CO)c(I)c(N(CCO)C(=O)CO)c1I` (stereo not given), the fluorescence, % of fluorescein is -0.0067% [at 18.6 µM] (inactive).

For `O=C(OCC1(COC(=O)c2cccnc2)CCCC(COC(=O)c2cccnc2)(COC(=O)c2cccnc2)C1O)c1cccnc1`, the “fluorescence, % of fluorescein” value is 0.0395% [at 46 µM] (inactive).

`CCCCCCOc1ccccc1C(N)=O`: the “fluorescence, % of fluorescein” value is 0.0684% [at 46 µM] (inactive).

For `CCOC(=O)CC(=O)c1ccccc1`, the “fluorescence, % of fluorescein” value was -0.059% (inactive).

For the molecule `CN(C)CCOCCO`, the “fluorescence, % of fluorescein” value was -0.0565% (inactive).

For the molecule `CN(C)C(=O)CNC(=O)Cc1ccccc1`, the “fluorescence, % of fluorescein” value is 0.0921% [at 46 µM] (inactive).

`C=CC(OCC)OCC`: the “fluorescence, % of fluorescein” value was 0.0118% (inactive).
